The values that follow come from PubChem BioAssay AID449 (The Scripps Research Institute Molecular Screening Center, 2006).

This assay addresses Sphingosine 1-phosphate receptor 1 (Homo sapiens) (UniProt P21453). The experiment in a line: activation or potentiation of human S1P1 signaling – cell-based, primary and confirmation screens, CRE-bla reporter, primary screen (AID 449).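 Also: forskolin at 4 µM as EC80 and the EC20 agonist is SEW2871; 100% = SEW2871 at its EC100 plus forskolin at EC80.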 Particulars: S1P1 CRE-bla cells, forskolin, beta-lactamase FRET, potentiator mode, at 9.5 µM, stronger effect = higher value, 100% = saturating reference agonist, 0% = basal, S1P1 agonist co-added at EC20, 2 nM.

[1] abbreviates: measured here: confirmation screen, triplicate average.

Hit rate of the full screen: of about 56,000 compounds, about 320 (0.57%) were called active.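 The calls were made as follows: active = activation above a cutoff set at the mean activation of all tested compounds plus 3 SD (cut at about 54% in these data); inactive = the rest, inconclusive results apart.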 This excerpt belongs to a sample that is enriched for actives.

Sphingosine 1-phosphate receptor 1 (Homo sapiens), sequence (P21453 whole entry, looked up): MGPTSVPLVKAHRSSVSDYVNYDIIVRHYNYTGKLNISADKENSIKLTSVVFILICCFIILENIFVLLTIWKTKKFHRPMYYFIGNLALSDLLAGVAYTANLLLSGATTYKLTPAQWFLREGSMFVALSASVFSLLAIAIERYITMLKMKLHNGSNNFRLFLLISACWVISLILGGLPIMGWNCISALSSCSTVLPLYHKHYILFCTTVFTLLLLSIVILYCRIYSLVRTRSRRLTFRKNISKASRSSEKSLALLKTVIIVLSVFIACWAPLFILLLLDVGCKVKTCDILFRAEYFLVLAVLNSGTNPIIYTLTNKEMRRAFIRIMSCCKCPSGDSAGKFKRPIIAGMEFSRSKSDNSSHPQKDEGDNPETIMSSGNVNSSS

As for `CCOC(=O)C1C(=O)C=C(c2ccc(OC)cc2)CC1c1ccco1` (configuration not stated), the activation is 91.1% (active). Further, the activation under setting [1] is 86.3%.

For `Cc1ccc2c(c1)c1ncn(CCC3=CCCCC3)c(=O)c1n2C`, the activation is -12.4% (inactive).

In the case of `CCOC(=O)N1CCN(C(=O)C2CCCN(c3ncnc4c3sc3cccc(F)c34)C2)CC1` (configuration not stated), the activation is -8.7% (inactive).

In the case of `COC(=O)c1cc(C(=O)CSc2nc(C)cc(C)n2)ccc1O`, the activation was -13.3% (inactive).

For `COc1ccc(-n2nc3c(c2NC(=O)Cc2cccc(C)c2)CS(=O)C3)cc1` (configuration not stated), the activation was -1.3% (inactive).

In the case of `O=C(c1cc(-c2ccc(O)cc2)on1)N1CCCc2ccccc21`, the activation is 15.4% (inactive).

Turning to `c1ccc2c(c1)OCC(CNc1ncnc3nc[nH]c13)O2` (configuration not stated), the activation was 23.9% (inactive).

As to `CCOC(=O)C1CCCN(C(=O)C2CCN(c3nnc(-n4cccc4)s3)CC2)C1` (configuration not stated), the activation was -27.3% (inactive).

Regarding `O=c1c2[nH]c3ccc(Cl)cc3c2ncn1Cc1ccccn1`, the activation was -22.3% (inactive).

Consider `COc1ccc(CCNc2ncnc3nc[nH]c23)cc1OC`, for which the activation was -11.4% (inactive).

As for `COc1ccc(-c2nnc(SCC(=O)c3cccs3)o2)c(OC)c1`, the activation is 8.5% (inactive).

On to `Cc1c2cn[nH]c(=O)c2c(C)n1Cc1ccc(F)cc1`, for which the activation was -6.4% (inactive).

In the case of `CSc1nnc(CNC(=O)c2ccccc2)n1-c1ccc(F)cc1`, the activation is -11.1% (inactive).

In the case of `COC(=O)c1c(NC(=O)CCN2CCOCC2)sc2c1CCCC2`, the activation was -4.7% (inactive).

As for `c1csc(-c2cn3c(n2)SCC3)c1`, the activation was -25.6% (inactive).

For `Cc1cc(/C=N/n2cnnc2)c(C)n1-c1cccc(C(=O)O)c1`, the activation is -16.1% (inactive).

Take `COc1ccc(OC)c2c1sc(=NC(=O)CN1C(=O)CCC1=O)n2C`: the activation is -15.9% (inactive).

On to `CCOC(=O)C1CCN(c2ncnc3c2oc2ccc(Br)cc23)CC1`, for which the activation was 3.6% (inactive).

For the molecule `CS(=O)(=O)N(Cc1nc2sc3c(c2c(=O)[nH]1)CCCC3)C1CCCCC1`, the activation was -3.8% (inactive).

For `Cc1ccsc1C(=O)OCC(=O)c1cc(C)n(CC2CCCO2)c1C` (configuration not stated), the activation was 57% (active). Moreover, the activation under setting [1] was determined as 84.7%.

Regarding `O=C1CC(c2cccc(Br)c2)C2=C(CCCC2=O)N1` (configuration not stated), the activation was -6.5% (inactive).

Turning to `CC1(C)CC(=O)C(C=NCCC2=CCCCC2)=C(O)C1`, the activation is -14.2% (inactive).

Take `C=C(C)Cn1c(N2CCCC2)nc2c1c(=O)[nH]c(=O)n2C`: the activation is -3.8% (inactive).

Turning to `CC(=O)N1CCN(c2cccc(C)c2C)CC1`, the activation was -9.6% (inactive).

Turning to `Nc1nnc(C2CCCC2)s1`, the activation is -4.9% (inactive).

Regarding `N/C(=N\c1nc2ccccc2o1)NC(=O)C(Cc1ccccc1)N1C(=O)c2ccccc2C1=O` (configuration not stated), the activation is -12% (inactive).

Turning to `Cc1ccc(C2CC(c3cccc(Br)c3)n3nc(N)nc3N2)cc1` (configuration not stated), the activation is -10.7% (inactive).

For `CSCCC(NC(=O)c1ccc(=O)n(C)n1)c1nc2ccccc2[nH]1` (configuration not stated), the activation was -17.6% (inactive).

As for `COc1ccc(OCC(=O)OCC(=O)Nc2ccc(S(=O)(=O)N3CCCCC3)cc2)cc1`, the activation is -8.9% (inactive).

Turning to `CC1CN(Cc2nc3c(c(=O)n(C)c(=O)n3C)n2Cc2cccc(Cl)c2)CC(C)O1` (configuration not stated), the activation is -22.8% (inactive).

On to `COc1ccccc1-n1nnnc1S(=O)(=O)Cc1ccc(Cl)cc1`, for which the activation was 89.3% (active). The activation under setting [1] worked out at 76%.

With `c1ccc(-n2ncc3c2ncn2c(CSc4nc5ccccc5s4)nnc32)cc1`, the activation was -7.8% (inactive).

Consider `CCN1CCCC1CNc1ncnc2c1[nH]c1ccc(F)cc12` (configuration not stated), for which the activation was 4.2% (inactive).

With `O=C(NCCN1C(=O)C2C3C=CC(C3)C2C1=O)Nc1ccccn1` (configuration not stated), the activation was 1.7% (inactive).

As to `COc1ccc(C2/C(=C(/O)c3ccc(OC(C)C)cc3)C(=O)C(=O)N2CCCN2CCOCC2)cc1` (configuration not stated), the activation is 10.9% (inactive).

For the molecule `CCc1cc(=O)oc2cc(OCC(=O)N3CCCc4ccccc43)ccc12`, the activation is -15.5% (inactive).

In the case of `Cc1cc(OCCN2CCCC2)ccc1C(C)C`, the activation is -14.6% (inactive).

As to `COc1ccc(S(=O)(=O)N2CCN(C(=O)c3cccs3)CC2)cc1OC`, the activation is 15.9% (inactive).

`COC(=O)Cc1c(C)c2ccc(OCC(=O)NCc3ccc4c(c3)OCO4)cc2oc1=O`: the activation is -1.6% (inactive).

Turning to `O=c1c2ccccc2oc2nc3n(c(=O)c12)CCCS3`, the activation is -24.6% (inactive).

As for `Cc1cc(Cl)ccc1N1C(=O)CC(SCCC(=O)O)C1=O` (configuration not stated), the activation is 15% (inactive).

`COc1ccc(C)c2sc(=NC(=O)c3ccc(C#N)cc3)n(C)c12`: the activation was -12.3% (inactive).

Regarding `CC1Cc2ccccc2N1C(=O)CSc1nnc(-c2ccc(S(=O)(=O)N3CCCCC3)cc2)o1` (configuration not stated), the activation was -18.5% (inactive).

Regarding `Cc1csc(NC(=O)C2CCCN2C(=O)OCC(C)C)n1` (configuration not stated), the activation is 6.7% (inactive).

For the molecule `COc1cc(OC)cc(C(=O)Nc2ncc3c(n2)CC(C)(C)CC3=O)c1`, the activation is -4.2% (inactive).

With `COc1ccc(-c2ccc(-c3noc(-c4ccncc4)n3)c(OC)n2)cc1`, the activation was -6.8% (inactive).

With `CCSC1(SCC)N=C(N)C2(C#N)C(c3ccccc3)NC(C)=CC12C#N` (configuration not stated), the activation was 2.3% (inactive).

`Cc1cc(N2CCN(Cc3ccc4c(c3)OCO4)CC2)n2ncnc2n1`: the activation is 3.4% (inactive).

As to `CN(C)/C=C1/C(=O)Nc2ccccc21`, the activation was -14.3% (inactive).

As for `COc1ccc(C2C(C#N)=C(N)Oc3cc(N)ccc32)cc1OC` (configuration not stated), the activation was -18% (inactive).

For the molecule `COC(=O)c1c(-c2ccc(C)cc2)csc1N`, the activation is 23% (inactive).

As for `CCOC(=O)C1C(=O)NC(N2CCN(c3ccccc3)CC2)=NC1c1ccco1` (configuration not stated), the activation is -4.8% (inactive).

As to `O=C(CSCc1cccs1)N1CCCC1`, the activation was -22.9% (inactive).

Take `COc1ccccc1-n1c(CNC(=O)c2ccccc2)nnc1SCC(=O)Nc1nnc(C)s1`: the activation was -0.9% (inactive).

For `COc1nc(NCc2ccc(Cl)cc2)nc(OC)n1`, the activation was -7.3% (inactive).

For the molecule `CCCCCCn1c(SCC(=O)c2ccccc2)nc2c1c(=O)[nH]c(=O)n2C`, the activation is -26.5% (inactive).

As for `CCOC(=O)N1CCN(C(=O)C2CCN(c3ncnc4c3sc3cccc(F)c34)CC2)CC1`, the activation was 96.6% (active). The activation under setting [1] came out at 78.6%.

Regarding `Fc1ccc2nc(N3CCCCC3)sc2c1`, the activation was -23.5% (inactive).

Regarding `Cn1c(=NC(=O)C2CC2)sc2cc(F)cc(F)c21`, the activation is 0.7% (inactive).

Turning to `COc1ccccc1N1CCN(Cc2nnnn2CCc2ccccc2)CC1`, the activation is -1.7% (inactive).

For `Cc1ccc(CCn2c3c(c4ccccc42)CN(C)CC3)cn1`, the activation was 6.4% (inactive).

For `O=S(=O)(NCc1ccccn1)c1ccc(F)cc1`, the activation is -21.3% (inactive).

In the case of `COC(=O)c1ccc(S(=O)(=O)c2ccc(C(=O)OC)s2)s1`, the activation is 1.7% (inactive).

Turning to `CCN1CCN(Cc2c(O)ccc3c(=O)c(-c4ccc(OC)c(OC)c4)c(C(F)(F)F)oc23)CC1`, the activation is -27.2% (inactive).

For the molecule `COc1ccc2nc(N3CCCC(O)C3)c(C#N)cc2c1` (configuration not stated), the activation was 16.4% (inactive).

In the case of `Cn1c(SCC(=O)N2CCOCC2)nnc1-c1ccc(NC(=O)c2ccccc2F)cc1`, the activation is 2.6% (inactive).

Take `COc1ccc(OC)c2[nH]c(=O)c(CCNC(=O)C(C)(C)C)cc12`: the activation was -8.4% (inactive).

In the case of `Cc1ccccc1Cn1c(=O)[nH]c2ccccc21`, the activation was 1% (inactive).

For the molecule `CCC1(C)N(O)C(C)(C)C(c2ccc(OC)cc2)=[N+]1[O-]` (configuration not stated), the activation is -9.9% (inactive).

For the molecule `COC(=O)c1ccc2c(=O)n(CC3CCCO3)c(=S)[nH]c2c1` (configuration not stated), the activation is -12.1% (inactive).

Turning to `Cc1nc2c(c(=O)n1Cc1ccco1)c1nc3ccccc3nc1n2Cc1ccccc1`, the activation was 2.5% (inactive).

Consider `Cc1ccc(C2c3c(oc4ccc(C)cc4c3=O)C(=O)N2CCCN2CCOCC2)cc1` (configuration not stated), for which the activation was 3.6% (inactive).

For `Cc1ccnc(SCCn2c(N(C)Cc3ccccc3)nc3c2c(=O)n(C)c(=O)n3C)n1`, the activation was -31.4% (inactive).

In the case of `CNC(=O)c1c(NC(=O)c2ccc(S(=O)(=O)N3CCOCC3)cc2)sc2c1CCC2`, the activation was -19.6% (inactive).

On to `CC(C)Oc1ccc(C(=O)Nc2cc(=O)n(C)c(=O)n2C)cc1`, for which the activation is -4.5% (inactive).

Regarding `CC1(C)CC(=O)C2=C(C1)NCN(CCCN1CCOCC1)C2`, the activation is -12.5% (inactive).

Regarding `CCCOC(=O)CC1C(=O)NCCN1Cc1ccc(F)cc1` (configuration not stated), the activation was -20.1% (inactive).

`Fc1ccc(Br)cc1/C=N/n1cnnc1`: the activation was -20% (inactive).

`O=C(O)CN(Cc1ccco1)S(=O)(=O)c1ccccc1`: the activation is -18.7% (inactive).

Regarding `Cc1cc(C)c(S(=O)(=O)NCCCN2CCOCC2)cc1Br`, the activation is 3.7% (inactive).

Regarding `CCOC(=O)C1Cn2c(nc3c(c2=O)C(C)(CC)Cc2ccccc2-3)S1` (configuration not stated), the activation is -35.4% (inactive).

For `C=CCOc1nc2c(c(=O)n(C)c(=O)n2C)n1Cc1ccc(Cl)cc1Cl`, the activation was 2.7% (inactive).

For the molecule `Cc1ccc(-n2ncc3c(N4CCN(c5ccc(F)cc5)CC4)ncnc32)c(C)c1`, the activation is -9.5% (inactive).

With `COc1ccc(CCNC(=O)CN2CCC(n3nnc4cc(F)ccc43)CC2)cc1OC`, the activation was -19.7% (inactive).

For the molecule `Cc1nc(C)c(C(=O)Nc2cccc(C)c2C)o1`, the activation is -15.9% (inactive).

`COc1cc(-c2nc(-c3ccncc3)no2)cc(OC)c1OC`: the activation is -7% (inactive).

Consider `O=C(NC1CCN(Cc2ccccc2)CC1)c1ccccc1F`, for which the activation is -25.4% (inactive).

For `O=C(Nc1c(-c2ccccc2)nc2c(Br)cc(Br)cn12)c1ccco1`, the activation is 17.7% (inactive).

Turning to `CCn1c(SCCC(C)C)nnc1-c1c[nH]c2ccccc12`, the activation was 33% (inactive).

Regarding `CCCC(=O)N1c2ccccc2NC2=C(C(=O)CCC2)C1c1ccc(F)cc1` (configuration not stated), the activation was -9.6% (inactive).

As to `Cn1c(=O)c2c(nc(SCCNS(=O)(=O)c3ccccc3)n2C)n(C)c1=O`, the activation is -18.9% (inactive).

On to `O=C(COc1ccc(Cl)cc1)Nc1ccccc1CO`, for which the activation was 0% (inactive).

Take `Cc1ccc(-c2nc(COC(=O)c3c(C)noc3C)cs2)cc1`: the activation is 85.3% (active). In addition, under setting [1], the activation turned out to be 98.2%.

With `Cc1ccccc1OCC(=O)Nc1ccc(N2CCN(C(=O)C(C)C)CC2)c(Cl)c1`, the activation is 92.5% (active). Besides, the activation under setting [1] worked out at 68.2%.

With `O=C1c2ccccc2C(O)N1Cc1ccccc1Cl` (configuration not stated), the activation was 15.2% (inactive).

As for `Cc1cccn2c(=O)c3cc(C#N)c(=O)n(CCCN4CCOCC4)c3nc12`, the activation was -29% (inactive).
